# Data published in PubChem BioAssay AID1347415 (National Center for Advancing Translational Sciences (NCATS), 2020).
# Records with an inconclusive call do not appear. Values without a mark were called inactive. Active and inactive are the calls of the source. The call rests on the fitted dose curve; in most records, active means well fitted inhibition curve with a large enough effect; inconclusive means small, poorly fitted or top-dose-only effect; inactive means no such curve, though single readings can be large or run the other way.
# Assay: qHTS to identify inhibitors of the type 1 interferon - major histocompatibility complex class I in skeletal muscle: tertiary screen by RT-qPCR
# Details: C25cl48 human myoblasts, IFN-beta, HLA-B RT-qPCR, 24 h; series mostly up to 49.8 µM; activity change, negative = inhibition: at the top concentration
# Text: Assay Submitter (PI): Travis B. Kinder Ph.D. & James Inglese Ph.D. Assay Development and Screening Technology Laboratory (ADST) National Center for Advancing Translational Sciences (NCATS), Rockville, MD National Institute of Health (NIH), Bethesda, Maryland Idiopathic inflammatory myopathies, collectively referred to as myositis, are a group of rare autoimmune diseases characterized by skeletal muscle inflammation, weakness, and usually accompanied by systemic pathologies of the skin, lungs, or vasculature. Current immunosuppressive therapies and glucocorticoids are often not curative and are accompanied by harsh side effects, especially in children with juvenile myositis. We initiated a drug repurposing and development program to identify more targeted, less toxic therapeutics to treat myositis. Although its cause is not known, muscle from a subset of patients have an abundance of the inflammatory type 1 interferon (IFN) and a down-stream product major histocompatibility complex class I (MHC class I), which are both thought to contribute to damage and weakness. We conducted quantitative high throughput screening (qHTS) on 6,576 compounds (4,679 unique) through a series of cell-based assays to identify those that inhibit the IFN-stimulated expression of MHC class I in muscle precursor cells (myoblasts). The compound identification and evaluation strategy utilized a primary screen with reporter-tagged MHC class I in genome-engineered myoblasts, ATP content counter screen for viability, HLA-ABC immunofluorescence secondary screen, and HLA-B RT-qPCR tertiary screen. To determine if active compounds identified by qHTS in HLA-B HiBit reporter cells, and confirmed by HLA-ABC immunofluorescence, can inhibit the transcription of HLA-B mRNA, compounds were assayed by RT-qPCR. Briefly, 62 compounds identified from primary, counter, and secondary screening as inhibitory with minimal cytotoxicity were dispensed into 384-well plates using acoustic dispensing in a 6-point, 1:7 titration with a high final concentration of 10 uM. Normal immortalized human myoblasts C25cl48 were added to the plate with 4.0 ng/ml human IFN-beta for 24 hours, and cells were harvested and assayed by the Cells-to-Ct kit with TaqMan assays (Thermo Fisher).
# PROTOCOL TABLE (as described by Inglese et al., 2007) SEQUENCE No. (e.g., 1, 2, 3, etc.); […] (e.g., Cells, Incubation, Reagent, etc.); VALUE; DESCRIPTION 0; Compounds; 150 nl; Follow-up compounds dispensed at 150 nl/well with Labcyte Echo 655 acoustic dispenser into one Corning white/clear bottom, high base TC 384-well plates (3765) 1a; Cells; 30 uL; Using a p200 manual pipette, seed 780 cells/well into 1 plate in 30 ul/well of iHSKM growth medium without dexamethasone into columns wells A1-A6. […]
Structure (SMILES),"activity change, negative = inhibition",Potency
C[C@@H]1O[C@@H](O[C@H]2C[C@@H](O)[C@]3(CO)[C@H]4[C@H](O)C[C@]5(C)[C@@H](C6=CC(=O)OC6)CC[C@]5(O)[C@@H]4CC[C@]3(O)C2)[C@H](O)[C@H](O)[C@H]1O,-14.7%,–
Cc1[nH]nc2ccc(-c3cncc(OC[C@@H](N)Cc4c[nH]c5ccccc45)c3)cc12,–,207 nM (active)
C[C@@H]1O[C@@H](O[C@@H]2C=C3CC[C@@H]4[C@H](CC[C@]5(C)[C@@H](c6ccc(=O)oc6)CC[C@]45O)[C@@]3(C)CC2)[C@H](O)[C@H](O)[C@H]1O,-8.47%,–
CC(C)[C@]12O[C@H]1[C@@H]1O[C@@]13[C@@]1(C)CCC4=C(COC4=O)[C@@H]1C[C@@H]1O[C@@]13C2=O,-132%,–
COc1cccc2c1C(=O)c1c(O)c3c(c(O)c1C2=O)C[C@@](O)(C(=O)CO)CC3OC1CC(N2CCOC(OC)C2)C(O)C(C)O1 (stereo not given in full),–,92.4 nM (active)
